From PubChem BioAssay (NCATS)
Values without a mark were called inactive. Records with an inconclusive call do not appear. A call without a number means that no potency is given here. Active and inactive are the calls of the source. Unless noted, calls come from the whole dose curve; as a rule, active = well fitted curve in the direction sought with a large enough effect; inconclusive = small, poorly fitted or top-dose-only effect, or another doubt; inactive = no such curve, though single readings can be large; an effect the other way counts as inactive or inconclusive.

Tests used:
[1] = Cell Viability - HepG2 (AID 433; calls by dose curve;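 note: potency is the fitted concentration of half-maximal effect; potency for ATP loss meaning cytotoxicity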); details: qHTS
Summary of the method: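 ATP luminescence (CellTiter-Glo) after 40 h compound exposure, 37 °C, HepG2, 1500 cells/well, complete medium. Normalized: DMSO = basal, 100 uM tamoxifen = 100% inhibition. AC50 via standard Hill equation.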

[2] = Cell Viability - NIH 3T3 (AID 541); details: NIH 3T3 cell viability, qHTS; activity change, negative = cytotoxicity: at 92.2 µM (top of the series); note: nearly all actives have a fitted effect of over 25% in size
Summary of the method: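 Mouse NIH 3T3 fibroblasts, 1000 cells/well, rested 5 hr at 37 °C, then exposed to compound for 40 hr at 37 °C in complete medium. Viability read as intracellular ATP by CellTiter-Glo luminescence; AC50 from Hill-equation fits of concentration-response data.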

[3] = Cell Viability - H-4-II-E (AID 543); details: H-4-II-E rat hepatoma viability; series mostly up to 92.2 µM; note: nearly all actives have a fitted effect of over 35% in size; note: potency is the fitted concentration of half-maximal effect
Summary of the method: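 Rat hepatoma H-4-II-E cells, 1500 per well, treated 40 h at 37 °C in complete medium. Cellular ATP read by CellTiter-Glo luminescence; AC50 from Hill fits of concentration-response.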

[4] = Cell Viability - SH-SY5Y (AID 544); details: SH-SY5Y neuroblastoma cell viability; viability change, negative = cytotoxic: at 92.2 µM (top of the series); note: nearly all actives have a fitted effect of over 55% in size
Summary of the method: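 SH-SY5Y human neuroblastoma cells (1500/well) incubated 5 h, then compound-treated 40 h at 37 °C in complete medium. Viability read as intracellular ATP by CellTiter-Glo luminescence after 20 min; AC50 from Hill-equation fits of qHTS concentration-response.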

[5] = Cell Viability - LYMP1-003 - Assay at 40 hr (AID 964); details: LYMP1-003 lymphoblastoid viability; series mostly up to 92.2 µM; note: nearly all actives have a fitted effect of over 60% in size
Summary of the method: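 LYMP1-003 human lymphoblastoid cells, 2500/well, preincubated 5 h at 37 C, then treated with compound for 40 h at 37 C. Intracellular ATP read by CellTiter-Glo luminescence after 30 min at room temperature; AC50 from Hill-equation fits.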

[6] = Cell Viability - LYMP2-003 (AID 965); details: LYMP2-003 lymphoblastoid cell viability; series mostly up to 92.2 µM;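 note: cells exposed to compounds for 24 h before reading; nearly all actives have a fitted effect of over 50% in size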
Summary of the method: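 CellTiter-Glo luminescence (cellular ATP) after 24 h compound exposure at 37 C in complete medium; 2500 cells/well, 5 h settling beforehand. Concentration-response fitted to standard Hill equation for AC50. Tetraoctylammonium bromide served as positive control.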

[7] = Cell Viability - LYMP2-015 (AID 971); details: LYMP2-015 lymphoblastoid cell viability; series mostly up to 92.2 µM; note: nearly all actives have a fitted effect of over 55% in size
Summary of the method: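 LYMP2-015 human lymphoblastoid cells (2500/well) in complete medium, compound-treated 24 h at 37 C; viability read as cellular ATP by CellTiter-Glo luminescence after 30 min at room temperature. AC50 from Hill-equation fits of qHTS concentration-response data.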

[8] = Cell Viability - LYMP2-017 (AID 972); details: LYMP2-017 lymphoblastoid cell viability; series mostly up to 92.2 µM; note: nearly all actives have a fitted effect of over 55% in size
Summary of the method: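 LYMP2-017 human lymphoblastoid cells (2500/well) settled 5 hr at 37 C, then exposed to compound 24 hr at 37 C in complete medium. Viability taken as intracellular ATP by CellTiter-Glo luminescence after 30 min at RT; AC50 from Hill fits.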

[9] = Cell Viability - LYMP2-021 (AID 974); details: LYMP2-021 lymphoblastoid cells viability; series mostly up to 92.2 µM;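 note: compound exposure lasts 24 hours at 37 °C; nearly all actives have a fitted effect of over 55% in size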
Summary of the method: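 Human lymphoblastoid LYMP2-021 cells, 2500/well in complete medium, treated 24 hours at 37 C. Intracellular ATP by CellTiter-Glo luminescence (30 min, RT); AC50 from Hill fits of concentration-response.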

[10] = Cell Viability - LYMP2-010 (AID 981); details: LYMP2-010 lymphoblastoid cell viability, qHTS; series mostly up to 92.2 µM; note: nearly all actives have a fitted effect of over 55% in size
Summary of the method: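 Human lymphoblastoid LYMP2-010 cells (2500/well) treated 24 h at 37 C in complete medium; viability read as intracellular ATP by CellTiter-Glo luminescence. AC50 from Hill fits of concentration-response data; tetraoctylammonium bromide positive control.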

[11] = Cell Viability - LYMP2-012 (AID 982); details: LYMP2-012 lymphoblastoid cell viability qHTS; series mostly up to 92.2 µM
[12] = Cell Viability - LYMP2-016 (AID 984); details: LYMP2-016 lymphoblastoid cell viability, qHTS; series mostly up to 92.2 µM; note: nearly all actives have a fitted effect of over 55% in size
Summary of the method: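 qHTS, 1536-well: 2500 LYMP2-016 cells/well, 5 hr 37 C, compound added, 24 hr 37 C, CellTiter-Glo 30 min RT, luminescence. Tetraoctylammonium bromide positive control. AC50 via Hill fit.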

[13] = Cell Viability - LYMP2-020 (AID 986); details: series mostly up to 92.2 µM; note: nearly all actives have a fitted effect of over 55% in size
Summary of the method: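 Human lymphoblastoid LYMP2-020 cells (2500/well) preincubated 5 h at 37 C, then treated 24 h at 37 C. Viability measured as intracellular ATP by CellTiter-Glo luminescence after 30 min at room temperature; AC50 from Hill fits.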

[14] = target: Retinoic acid receptor RXR-alpha (Homo sapiens) (UniProt P19793); experiment: qHTS assay for small molecule agonists of retinoid X receptor alpha signaling (AID 588544; calls by dose curve); details: HEK293T RXRa-UAS-bla, beta-lactamase reporter, 18 h; series mostly up to 76.7 µM
Sequence of Retinoic acid receptor RXR-alpha (Homo sapiens) (P19793 whole entry, looked up): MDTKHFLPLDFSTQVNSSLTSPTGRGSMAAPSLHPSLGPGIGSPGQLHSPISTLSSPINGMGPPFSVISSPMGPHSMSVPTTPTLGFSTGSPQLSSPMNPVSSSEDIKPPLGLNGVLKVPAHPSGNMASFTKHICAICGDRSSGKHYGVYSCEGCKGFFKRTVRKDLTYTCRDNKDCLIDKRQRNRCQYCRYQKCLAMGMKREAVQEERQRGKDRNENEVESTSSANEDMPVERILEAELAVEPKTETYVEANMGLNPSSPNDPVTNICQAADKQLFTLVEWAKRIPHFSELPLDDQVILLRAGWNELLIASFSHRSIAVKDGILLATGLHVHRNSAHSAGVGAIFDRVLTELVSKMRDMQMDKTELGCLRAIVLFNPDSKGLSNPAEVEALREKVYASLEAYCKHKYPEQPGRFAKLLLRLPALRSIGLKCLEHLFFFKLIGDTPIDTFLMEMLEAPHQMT

[15] = target: Retinoic acid receptor RXR-alpha (Homo sapiens) (UniProt P19793); experiment: qHTS assay for small molecule antagonists of retinoid X receptor alpha signaling (AID 588546; active = well fitted inhibition curve with a large enough effect in the signal ratio, with a control signal flat, not every such curve was filed as active; the % refers to the signal ratio;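 note: cells stimulated with 9-cis-retinoic acid as agonist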); details: HEK293T RXRa-UAS-bla, beta-lactamase ratio, antagonist mode
Summary of the method: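 Beta-lactamase reporter inhibition, read as CCF4 fluorescence ratio (ex 405, em 460/530 nm) after 2 h at RT. HEK293T UAS-bla cells, 2500/well, were stimulated with 9-cis-RA at 500 or 100 nM final alongside test compound for 18 h at 37 C.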

[16] = qHTS assay for small molecule activators of the human pregnane X receptor (PXR) signaling pathway (AID 720659; call rule not given here); details: DPX-2 HepG2 CYP3A4-luciferase, 24 h; series mostly up to 92.3 µM
[17] = Cell Viability - LYMP2-001 (AID 921); details: LYMP2-001 lymphoblastoid cell viability; series mostly up to 92.2 µM; note: nearly all actives have a fitted effect of over 70% in size
Summary of the method: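 CellTiter-Glo luminescence (intracellular ATP) after 24 hr compound exposure at 37 C, 2500 lymphoblastoid cells/well in complete medium. AC50 fitted with standard Hill equation; tetraoctylammonium bromide positive control.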

[18] = Cell Viability - LYMP2-006 (AID 978); details: LYMP2-006 lymphoblastoid cell viability, qHTS; series mostly up to 92.2 µM; note: nearly all actives have a fitted effect of over 60% in size
Summary of the method: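 qHTS, 1536-well; 2500 cells/well, 5 hr 37 C; cpd 24 hr 37 C; CellTiter-Glo 30 min RT; luminescence. Tetraoctylammonium bromide pos. ctrl. AC50 via Hill eqn.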

[19] = qHTS assay for small molecule agonists of the antioxidant response element (ARE) signaling pathway measured by Nrf2-dependant transcriptional activity (AID 720636; active = well fitted curve in the direction sought with a large enough effect in the repeat runs; an effect the other way counts as inactive or inconclusive); details: ARE-luc HepG2, Nrf2 luciferase reporter, 16 h; series mostly up to 92.4 µM
Summary of the method: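 Nrf2-dependent transcription read as ONE-Glo luciferase signal from ARE-luc HepG2 reporter cells after 16 hr compound treatment at 37 C, 5% CO2, in assay medium with 1% dialyzed FBS.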

[20] = Cell Viability - LYMP1-002 - Assay at 40 hr (AID 994); details: LYMP1-002 lymphoblastoid cell viability; series mostly up to 92.2 µM; note: nearly all actives have a fitted effect of over 60% in size
Summary of the method: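 LYMP1-002 human lymphoblastoid cells (2500/well, complete medium) were treated with compounds for 40 hr at 37 C. Intracellular ATP was measured by CellTiter-Glo luminescence, and AC50 values came from Hill-equation fits of concentration-response data; tetraoctylammonium bromide was the positive control.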

| SMILES | Potency [1] [µM] | Potency [2] | Potency [3] | Potency [4] | Potency [5] | Potency [6] | Potency [7] | Potency [8] | Potency [9] | Potency [10] | Potency [11] | Potency [12] | Potency [13] | outcome [14] | max response [15] [%] | outcome [16] | Potency [17] | Potency [18] | Potency [19] | Potency [20] |
| --- | --- | --- | --- | --- | --- | --- | --- | --- | --- | --- | --- | --- | --- | --- | --- | --- | --- | --- | --- | --- |
| N#C/C(N)=C(/N)C#N | > 92 | inactive | inactive | inactive | inactive | inactive | inactive | inactive | inactive | inactive | inactive | inactive | inactive | inactive | 2 | inactive |  |  |  |  |
| CCN(CC)N=O | > 92 | inactive | inactive | inactive | inactive |  | inactive |  | inactive | inactive | inactive | inactive | inactive | inactive | 1.08 | inactive | inactive | inactive | inactive |  |
| O=NN1CCCCC1 | > 92 | inactive | inactive | inactive | inactive | inactive |  | inactive | inactive | inactive | inactive | inactive | inactive | inactive | 14.4 | inactive | inactive | inactive | inactive | inactive |
| CSSC | > 92 | inactive |  | inactive |  |  | inactive | inactive | inactive | inactive | inactive | inactive |  | inactive | 7.08 | inactive | inactive |  | inactive | inactive |
| Nc1cccc(Cl)c1 | > 92 |  |  | inactive | inactive | inactive | inactive | inactive | inactive | inactive | inactive | inactive | inactive | inactive | -7.21 | inactive |  | inactive | inactive | inactive |
| O=C(O)C(Cl)Br (centres undefined) | > 92 | inactive | inactive | inactive | inactive | inactive |  | inactive | inactive |  | inactive | inactive |  | inactive |  | inactive | inactive | inactive | inactive | inactive |
| CC12CC1(C)C(=O)N(c1cc(Cl)cc(Cl)c1)C2=O (centres undefined) | > 92 |  | inactive | inactive | inactive | inactive | inactive | inactive | inactive |  |  | inactive | inactive | inactive | -13.5 |  | inactive | inactive | inactive | inactive |
| ClCc1ccccc1 | > 92 | inactive | inactive |  | inactive | inactive |  | inactive | inactive | inactive | inactive | inactive | inactive | inactive | 6.84 | inactive | inactive | inactive | inactive | inactive |
| O=Cc1ccc2c(c1)OCO2 | > 92 |  | inactive | inactive | inactive | inactive | inactive | inactive | inactive | inactive | inactive | inactive | inactive |  | -12.4 | inactive | inactive | inactive |  | inactive |
| CC1CC(=O)O1 (centres undefined) | > 92 | inactive | inactive | inactive | inactive | inactive | inactive | inactive |  |  | inactive | inactive | inactive | inactive | 4.5 | inactive | inactive |  | inactive | inactive |
| c1ccc(Nc2ccc(Nc3ccccc3)cc2)cc1 | > 92 |  | 7.94 µM (active) |  |  |  |  |  | inactive | inactive | inactive | inactive |  |  | -13.3 |  |  | inactive |  | inactive |
| CC(C)CC(C)N (centres undefined) | > 92 | inactive |  | inactive | inactive |  |  | inactive | inactive | inactive | inactive | inactive | inactive | inactive | 1.28 | inactive | inactive |  | inactive | inactive |
| Oc1ccc(Cl)c(Cl)c1Cl | > 92 |  | inactive | inactive | inactive |  |  | inactive | inactive | inactive | inactive | inactive | inactive |  |  | inactive | inactive | inactive | inactive |  |
| CC(C)C#N |  |  | inactive | inactive |  | inactive | inactive | inactive |  | inactive | inactive |  | inactive | inactive | 2.91 | inactive | inactive | inactive | inactive | inactive |
| Clc1ccccc1 | > 92 | inactive | inactive | inactive |  | inactive | inactive | inactive | inactive |  | inactive | inactive | inactive | inactive | -2.2 | inactive | inactive | inactive | inactive | inactive |
| C=CCCl |  | inactive | inactive |  | inactive | inactive | inactive | inactive | inactive | inactive | inactive | inactive |  |  |  | inactive | inactive | inactive | inactive |  |
